In the library only some 1.4% were active in any assay of this set; here they are far more common.
Mtb MbtI inh – MbtI salicylate synthase inhibitors, primary screen, biochemical, fluorescence intensity | P9WFX0 | inhibition, % (concentration not given with the values) | purified MbtI enzyme, fluorescence intensity read-out | hit rate 0.89% among 100,000; in the data active = inhibition mostly above about 56%, no sharp cut-off; inactive = mostly below about 77%
AID504770 – growth inhibition of E. coli YBA685, primary screen, V. cholerae RctB inhibitors; hit rate 0.27% among 130,000; AID 504770, 2011; E. coli YBA685 rctB-dependent plasmid, OD600 growth, 3 h; active compounds read low; z-score (concentration not given with the values); in the data active = z-score below about -2, passing the limit was not always enough
PV pol inh – poliovirus RdRp elongation inhibitors, primary screen, biochemical, fluorescence polarization, total intensity | Genome polyprotein (Poliovirus type 1 (strain Mahoney)), P03300 | poliovirus polymerase elongation; active compounds read low | % elongation, % (compound at 16.7 µg/mL) | hit rate 0.66% among 150,000; in the data active = % elongation below about 90%
Mtb MenB inh – M. tuberculosis MenB inhibitors, primary screen, biochemical, absorbance. 1,4-dihydroxy-2-naphthoyl-CoA synthase (Mycobacterium tuberculosis (strain ATCC 25618 / …. MenB enzyme assay, absorbance read-out. inhibition, % (no concentration beside the values). hit rate 0.43% among 100,000. AID 540299, 2011; in the data active = inhibition above about 21%, passing the limit was not always enough
Target sequence (P9WNP5 whole entry, looked up): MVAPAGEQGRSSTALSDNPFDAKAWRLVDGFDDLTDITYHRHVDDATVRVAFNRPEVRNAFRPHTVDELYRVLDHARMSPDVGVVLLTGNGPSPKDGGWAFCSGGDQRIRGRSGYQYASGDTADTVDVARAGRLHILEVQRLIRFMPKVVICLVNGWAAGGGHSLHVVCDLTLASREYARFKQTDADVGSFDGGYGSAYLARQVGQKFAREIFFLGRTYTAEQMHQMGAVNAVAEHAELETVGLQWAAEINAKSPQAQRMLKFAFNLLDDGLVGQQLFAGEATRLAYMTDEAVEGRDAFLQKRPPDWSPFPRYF
The depositor's hits bear a star; · = no result shown.

SMILES	Mtb MbtI inh	AID504770	PV pol inh	Mtb MenB inh
NC(=O)c1ccccc1N=c1cc(-c2ccccc2)oc2ccc(Cl)cc12	2	-0.1	101	6
CCC(c1n[nH]c(=S)o1)N(C)C (stereo not drawn)	84*	-0.3	89*	-51
CN1/C(=C/C=C(C#N)C#N)C=Cc2ccccc21	-7	-0.8	104	-13
CC1=Nc2cc(C(=O)NC3CCCC3)ccc2Sc2ccc(Br)cc21	·	·	108	·
Cc1nc2c3ccccc3nc(NNC(=O)CCC(=O)N3CCN(c4ccccc4)CC3)n2n1	·	·	85*	·
CCOc1cc(C(=O)NCCc2sc(-c3ccc(F)cc3)nc2C)cc(OCC)c1OCC	·	·	103	·
CN1C(=O)C(=C/C=C/c2ccccc2)C(=O)N(C)C1=O	82*	1.1	102	-42
N=C(N)Cc1c(Cl)cccc1Cl	·	3	·	·
COc1ccc(N2CCN(S(=O)(=O)c3cc(Br)cc4c3N(C(=O)C3CC3)CC4)CC2)cc1	·	·	100	·
COc1ccc2c(c1)cc1n2CCN2CCN=C12	-2	-0.2	100	-3
O=C1COc2ccc(C(=O)CSc3nnc(-c4ccoc4)c(-c4ccoc4)n3)cc2N1	17	1.2	98	-41
Cc1cc(C)c(NC(=O)CCCN2C(=O)COc3ccc(C)cc32)c(C)c1	·	·	105	·
Cc1nc(CSc2n[nH]c(C(C)(C)C)n2)cs1	-10	0.6	105	8
CCOC(=O)c1cnc2ccc(OCC)cc2c1NCCCN1CCOCC1	·	-0.2	89*	2
Cn1ccnc1S/C=C/C(=O)c1ccc(Cl)cc1	59*	-0.3	99	5
CCOC(=O)C(C)Sc1ncnc2c1nnn2Cc1ccc(Cl)cc1 (stereo not drawn)	7	-0.05	99	-32
O=C1NC(=O)NC(=C/C=C/c2ccc(-c3ccc(Cl)cc3Cl)o2)N1	57*	1.4	102	-18
O=S(=O)(c1ccc(-c2ccno2)s1)N1CCN(c2ccncc2)CC1	3	-0.2	101	17
O=C1C=CC(=O)N1CCc1ccccc1	93*	-1.6	102	·
CC(C)(C)C(=O)Nc1ccc2c(c1)OCO2	-4	2.3	102	·
O=CNc1ccc(OC(=O)c2cncc(Br)c2)cc1	-8	-0.15	78*	-23
COc1ccc(C(=S)N2CCCCC2)cc1OC	82*	0.05	98	-37
O=S(=O)(Nc1ncccn1)c1ccccc1	-8	-0.6	101	0
Cc1ccc(N2C(=O)c3ccccc3C2=O)cc1	-3	0	98	13
O=C1NC(=Nc2ccccc2)S/C1=C/C=C/c1ccco1	1	-0.35	106	-164
SMILES	Mtb MbtI inh	AID504770	PV pol inh	Mtb MenB inh
Cc1nn(-c2ccccc2)nc1CNS(C)(=O)=O	11	-0.65	102	-11
O=C1C=CC(=O)N1c1ccccc1Sc1ccccc1	99*	-0.6	101	·
[O-][n+]1onc(-c2ccccc2)c1-c1ccccc1	-15	0.25	103	-33
COc1ccc(C(=O)NCCn2cc(SCC(=O)Nc3ccccc3)c3ccccc32)cc1	-5	-2.5*	102	-18
CCN(Cc1ccc2c(c1)OCCO2)C(=S)NCc1ccco1	89*	-0.3	97	-31
COc1ccc2nc(C(=O)O)sc2c1	·	0.35	86*	0
O=C(Cn1c(C(=O)NCc2ccco2)cc2sccc21)c1ccccc1	12	1.1	104	24*
Cc1ccccc1OCC1=NN2C(=N)/C(=C\c3cccn3-c3ccccc3C)C(=O)N=C2S1	-9	-0.25	99	-10
C=CCn1c(=S)[nH]c2cc(C(=O)N3CCN(c4ccccc4OC)CC3)ccc2c1=O	-5	0.4	·	-18
Cn1c(=O)oc2cc(S(=O)(=O)N3CCCC(C(=O)N4CCN(c5ccccc5F)CC4)C3)ccc21 (stereo not drawn)	·	·	116	·
Cn1cnnc1S/C=C/C(=O)c1ccc(Cl)cc1	85*	-1.3	102	-10
CCn1cc(C(=O)N2CCN(c3ccc(F)cc3)CC2)c(=O)c2cc(S(=O)(=O)N(C)C3CCCCC3)ccc21	·	·	107	·
CCN(CC)CCC(=O)c1ccc(OC(C)C)cc1	65*	-0.8	102	-4
Cc1cc(NCCCN2CCCC2=O)n2c(nc3ccccc32)c1C#N	70	1.1	104	37*
CC(NC(=O)c1cc(=O)[nH]c2ccc(S(=O)(=O)N3CCOCC3)cc12)C12CC3CC(CC(C3)C1)C2 (stereo not drawn)	11	-0.2	-9.0*	-13
CC1(C)NC(=O)N(CN2C(=O)NC(C)(C)C2=O)C1=O	-3	-0.4	101	6
COCCCNC1CC2CCC1C2 (stereo not drawn)	-1	1.6	101	7
COc1ccc(N2C(=O)C=CC2=O)cc1OC	94*	-0.55	100	·
Nc1nonc1C(=O)N1CCCC1	10	1.8	104	46*
Cc1ccc(-c2nc(N)s[n+]2-c2ccccc2)cc1	·	-2.4*	·	·

High-throughput results (PubChem)
